Source: PubChem BioAssay
This is a sample that favours compounds with a hit; in the whole collection about 4.1% have one here.
MEKK2 mut-MEK5: signal of MEK5 binding to mutant human MEKK2 PB1 domain; 290,000 compounds, 0.35% hits; percent response, % at 10 µM; bead flow cytometry, Alexa488-MEK5 binding to MEKK2 mutant; in the data active = percent response above about 24%, passing the limit was not always enough
MEKK3 PB1 HTS: MEKK3-MEK5 PB1 interaction, increase or decrease; binding response (% of control), % at 10 µM; bead-based flow cytometry, Alexa488-MEK5 binding to MEKK3; actives lie on both sides; 0 = blocked by unlabeled MEK5, 100 = vehicle; 290,000 compounds, 1.4% hits;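 active = binding response more than 3 SD above or below the average of its plate-row segment, actives on both sides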;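 note: Alexa488 bead fluorescence after subtracting the streptavidin-only scavenger bead signal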
Mot1-301 SUMO: SUMOylation pathway inhibition by Mot1-301 growth rescue; S. cerevisiae Mot1-301 growth rescue, ATP luminescence, 38.5C; percent above DMSO median, 100 means doubled; growth rescue, % at 18.8 µM; 320,000 compounds, 1% hits; AID 2716;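 active = every valid replicate shows activation above 250% relative to neutral control wells; inactive = the rest, any valid replicate at or below 250%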;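 note: OY570 slx delta 5 strain wells were the positive control but not used for scaling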
CHT block: inhibits the human high affinity choline transporter; Q9GZV3; CHT-expressing cells, membrane potential dye, choline response; hits give low values; B-score at 10 µM; 310,000 compounds, 0.86% hits; AID 488975;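 active = B-score over 3 SD under the library average, and starting fluorescence ratio not unusually high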;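 note: choline stimulus applied at its EC90 after an EC20 pre-addition; B-score computed on integrated fluorescence ratio after choline addition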
Target sequence (Q9GZV3 whole entry, looked up): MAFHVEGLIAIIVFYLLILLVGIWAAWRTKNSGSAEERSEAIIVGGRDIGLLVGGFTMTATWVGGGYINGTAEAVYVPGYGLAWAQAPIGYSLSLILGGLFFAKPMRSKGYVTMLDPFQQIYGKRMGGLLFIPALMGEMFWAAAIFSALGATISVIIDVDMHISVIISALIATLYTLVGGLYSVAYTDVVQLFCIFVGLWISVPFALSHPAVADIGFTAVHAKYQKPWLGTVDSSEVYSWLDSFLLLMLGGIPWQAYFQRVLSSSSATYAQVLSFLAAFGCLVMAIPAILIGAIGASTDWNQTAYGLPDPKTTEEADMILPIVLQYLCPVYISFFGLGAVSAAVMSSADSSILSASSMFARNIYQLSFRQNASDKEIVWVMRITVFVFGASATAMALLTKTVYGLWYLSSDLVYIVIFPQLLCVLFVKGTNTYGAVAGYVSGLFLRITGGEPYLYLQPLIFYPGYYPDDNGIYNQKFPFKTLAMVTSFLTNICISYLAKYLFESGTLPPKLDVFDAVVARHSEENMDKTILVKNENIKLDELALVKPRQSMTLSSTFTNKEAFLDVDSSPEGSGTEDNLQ
MEKK2 WT-MEK5: raises or lowers MEK5 binding to wildtype human MEKK2 PB1 domain; 290,000 compounds, 1.1% hits; Q9Y2U5; binding response (% of control), % at 10 µM; AID 1531; bead flow cytometry, Alexa488-MEK5 binding to MEKK2 WT; actives lie on both sides; in the data active = binding response below about 67% or above about 130%
CHT allo act: human CHT allosteric activation; Q9GZV3; CHT-expressing cells, membrane potential dye, choline EC20; hits give high values; LV-AA mutant CHT in HEK293 cells; B-score at 10 µM; 310,000 compounds, 0.49% hits; AID 488977;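 active = initial fluorescence not abnormally high and integrated response B-score, plate-corrected, over 3 SD above library mean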
CHT act confirm: confirmation of human choline transporter (CHT) activators; 2,500 compounds, 91% hits; CHT-expressing cells, membrane potential dye fluorescence (FDSS); % of choline EC20–EC90 response window; HEK293 expressing CHT LV-AA mutant; choline added at its EC20; shares compounds with CHT allo act; activation, % at 10 µM;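 active = primary screen active, with duplicate mean activation above negative control mean plus 3 SD, cut at about 11% in these data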
HEK293 MP dye: counter-screen for CHT activators: effect in parental HEK293 cells; shares compounds with CHT allo act; membrane potential dye fluorescence (FDSS); measured after EC20 choline addition; ratio readout change at 10 µM, hits read low; 2,500 compounds, 62% hits; AID 623908;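 active = duplicate-averaged ratio beyond 3 SD from buffer wells, up or down, though filed actives are nearly all decreases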
The depositor's hits bear a star; i = inactive; nt = no result shown.

SMILES | MEKK2 mut-MEK5 | MEKK3 PB1 HTS | Mot1-301 SUMO | CHT block | MEKK2 WT-MEK5 | CHT allo act | CHT act confirm | HEK293 MP dye
CN1C(C(=O)NCc2ccc(OC(F)(F)F)cc2)CC2Cn3c(nc4ccccc43)C21 (configuration not stated) | 6.0 | 94.0 | 2.6 | i | 89.0 | i | nt | nt
Cc1ccc(/C=N/NC(=O)c2ccco2)cc1 | -25.0 | 63.0 | 71.7 | i | 78.0 | i | nt | nt
CC(C)(C)OC(=O)COc1cc(O)c2c(=O)cc(-c3ccccc3)oc2c1 | -13.0 | 88.0 | 10.7 | i | 81.0 | i | nt | nt
O=C(NCc1ccco1)/C(=C/c1ccc([N+](=O)[O-])cc1)NC(=O)c1ccco1 | 4.0 | 105.0 | 8.8 | i | 103.0 | i | nt | nt
O=c1[nH]c(/C=C/c2ccc(Br)cc2)nc2c1cnn2-c1ccccc1 | -5.0 | 81.0 | -7.0 | i | 81.0 | i | nt | nt
CCOc1cc(-c2sc(Nc3ccc(CC)cc3)n[n+]2-c2ccccc2)ccc1OC | nt | nt | 1.1 | i | nt | i | 41.6* | i
CCN1CCS/C1=C/C=C/C1=[N+](CC)CCS1 | -2.0 | 90.0 | -8.7 | i | 97.0 | 6.9* | 45.5* | -31.1*
COc1ccc2sc(N(CCN(C)C)C(=O)/C=C/c3cccs3)nc2c1 | 17.0 | 105.0 | -18.0 | i | 132.0 | i | nt | nt
O=C(CCc1ccccc1)NCCc1ccc(F)cc1 | 3.0 | 103.0 | 58.1 | i | 103.0 | i | nt | nt
N#Cc1c(NC(=O)CSc2nc3ccccc3s2)sc2c1CCCC2 | 1.0 | 105.0 | 303.0 | i | 107.0 | i | nt | nt
COc1ccc(C(=O)N/N=C/c2ccccn2)cc1OC | -1.0 | 96.0 | 318.7 | i | 94.0 | 10.4* | 54.2* | -66*
CC(NC(=O)Cc1ccccc1)c1nc2ccccc2[nH]1 (configuration not stated) | 6.0 | 103.0 | -3.8 | i | 107.0 | i | nt | nt
O=C(O)COc1ccc(/C=C/c2nc3ccc([N+](=O)[O-])cc3s2)cc1 | 3.0 | 102.0 | -21.4 | i | 98.0 | 6.67* | 46.4* | -51.9*
C=CCNC(=O)c1ccc2c3n(nc2c1)-c1ccc(Cl)cc1CO3 | 5.0 | 112.0 | 7.2 | i | 107.0 | 6.46* | 15.4* | -20.4*
CCC(C)(C)n1nnnc1C(c1ccncc1)N1CCC(Cc2ccccc2)CC1 (configuration not stated) | -3.0 | 100.0 | 30.1 | i | 94.0 | i | nt | nt
CCOc1ccc(-c2nc(C#N)c(NCc3ccc4c(c3)OCO4)o2)cc1 | 8.0 | 106.0 | 9.1 | i | 101.0 | i | nt | nt
COc1ccc(OC)c(C(c2nnnn2C2CCCC2)N2CCN(c3ccccc3F)CC2)c1 (configuration not stated) | 2.0 | 103.0 | 0.4 | i | 100.0 | i | 34.7* | i
Clc1cnc(N/N=C/c2ccncc2)c(Cl)c1 | 4.0 | 98.0 | 45.9 | i | 100.0 | i | 36.6* | -44.1*
Cc1c(NC(=O)CSc2nc(N)cc(N)n2)c(=O)n(-c2ccccc2)n1C | nt | nt | -8.7 | nt | nt | nt | nt | nt
COc1ccc(CN(C)S(=O)(=O)c2ccc3c(c2)OCCO3)cc1 | 3.0 | 100.0 | -8.2 | i | 103.0 | i | nt | nt
CS(=O)(=O)Nc1cccc(C2=NN(S(=O)(=O)c3ccccc3)C(c3ccco3)C2)c1 (configuration not stated) | -10.0 | 102.0 | -2.1 | i | 90.0 | i | 25.6* | i
CCCN(C(=O)c1ccccc1Cc1ccccc1)C1CCS(=O)(=O)C1 (configuration not stated) | nt | nt | -11.5 | i | nt | i | nt | nt
COc1ccc(-n2c(-c3ccc(F)cc3)cnc2SCC(=O)NCc2ccco2)cc1 | -1.0 | 102.0 | -6.4 | i | 94.0 | i | 33.2* | i
O=S(=O)(CCc1ccncc1)c1ccc(Cl)cc1 | -5.0 | 101.0 | 142.6 | i | 96.0 | i | nt | nt
N=c1c2c3c(sc2ncn1Cc1ccccc1)CCCC3 | -1.0 | 93.0 | -18.0 | i | 100.0 | i | nt | nt
SMILES | MEKK2 mut-MEK5 | MEKK3 PB1 HTS | Mot1-301 SUMO | CHT block | MEKK2 WT-MEK5 | CHT allo act | CHT act confirm | HEK293 MP dye
CC1CCCN(c2ccc([N+](=O)[O-])cc2C(=O)c2ccccc2)C1 (configuration not stated) | -2.0 | 95.0 | 41.7 | i | 92.0 | 7.57* | 27.4* | i
COC(=O)[C@@H]1[C@H](CCc2ccccc2)NC(=O)N(Cc2ccccc2)[C@@H]1C | -1.0 | 98.0 | 5.5 | i | 96.0 | i | nt | nt
CC1(c2ccc3ccccc3c2)NC(=O)N(CC(=O)N2CCN(Cc3ccccc3)CC2)C1=O (configuration not stated) | nt | nt | 12.6 | nt | nt | nt | nt | nt
CCOc1cc(N2CCOCC2)c(OCC)cc1NC(=O)c1ccc(-n2ccnc2)c([N+](=O)[O-])c1 | 6.0 | 104.0 | 50.2 | i | 104.0 | i | nt | nt
COc1ccc(OC)c(C2C(C(=O)c3cc4ccccc4o3)=C(O)C(=O)N2c2cc(C)on2)c1 (configuration not stated) | 3.0 | 101.0 | 770.6 | i | 101.0 | i | 10.6* | i
CC(OC(=O)c1ccc(Cl)c(S(=O)(=O)N2CCCC2)c1)C(=O)NC1CCCCC1C (configuration not stated) | 4.0 | 106.0 | 4.4 | i | 104.0 | i | nt | nt
CC(C)OP(=O)(OC(C)C)C(Nc1ccccc1)c1ccc2c(c1)OCO2 (configuration not stated) | 6.0 | 100.0 | 6.4 | i | 127.0 | i | nt | nt
O=C(N/N=C/c1ccc(O)cc1)c1cc[n+](Cc2ccccc2)cc1 | 10.0 | 95.0 | -22.3 | i | 107.0 | i | 37.1* | -29.5*
Cc1ccc(-c2n[nH]c(=O)c3ccccc23)cc1S(=O)(=O)NCCO | -1.0 | 100.0 | 38.9 | i | 96.0 | i | nt | nt
CC(CC(F)(F)F)N1CCC(n2nccc2NC(=O)CCCc2ccccc2)CC1 (configuration not stated) | 6.0 | 100.0 | 14.8 | i | 106.0 | i | -2.9 | i
CCCCCCCC[n+]1cccc2c3ccccc3ccc21 | -10.0 | 96.0 | -6.0 | i | 94.0 | 6.77* | 19.3* | -25.9*
Cc1c(OC(C)C(=O)NC2CC(C)(C)NC(C)(C)C2)ccc2c3c(c(=O)oc12)CCC3 (configuration not stated) | 4.0 | 104.0 | 3.5 | i | 104.0 | 6.71* | 42.8* | -52.2*
CC(OC(=O)c1oc2ccccc2c1COc1ccccc1)C(N)=O (configuration not stated) | nt | nt | -2.8 | i | nt | i | nt | nt
